{
  "source": "PubChem BioAssay AID652054",
  "about": "(National Center for Advancing Translational Sciences (NCATS), 2013)",
  "note": "The campaign covered roughly 360,000 compounds. About 9,100 (2.5%) were called active. Roughly 4% stayed inconclusive and do not appear here. The sample holds actives, similar compounds and a random draw of the others, so the mix is not that of the screen. Rule as the data show it: active = max response below about -50%; inconclusive = no clear call, values can overlap the other calls; inactive = above that. % is scaled to controls: 0 for no effect and ±100 for the full control effect.",
  "data": [
    {"biological_target": "D(3) dopamine receptor (Homo sapiens) (UniProt P35462)", "sequence (P35462 whole entry, looked up)": "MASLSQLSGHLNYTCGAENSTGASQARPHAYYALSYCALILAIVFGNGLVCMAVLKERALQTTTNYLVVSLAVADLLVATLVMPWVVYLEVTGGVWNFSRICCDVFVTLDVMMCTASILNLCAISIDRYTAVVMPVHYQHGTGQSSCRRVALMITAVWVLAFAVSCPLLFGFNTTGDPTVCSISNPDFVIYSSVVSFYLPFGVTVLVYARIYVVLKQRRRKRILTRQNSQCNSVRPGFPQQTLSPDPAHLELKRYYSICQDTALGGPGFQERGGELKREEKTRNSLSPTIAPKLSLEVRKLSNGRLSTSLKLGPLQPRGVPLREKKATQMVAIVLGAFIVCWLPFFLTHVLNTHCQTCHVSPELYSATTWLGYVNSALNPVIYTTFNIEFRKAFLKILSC", "experiment": "qHTS of D3 Dopamine Receptor Antagonist: qHTS", "conditions": "D3R cells, DiscoveRx beta-arrestin luminescence, antagonist mode; stronger effect = lower value", "description": "D3 DARs represent a very important target for the treatment of several neuropsychiatric disorders. Indeed, one of the most promising therapeutic applications for the D3 DAR is in the area of addiction and related disorders. […] These findings have been observed with a number of addictive substances including cocaine, amphetamine, nicotine, and alcohol. […] Antagonism of the D3 DAR may also be therapeutic in the treatment of schizophrenia or psychosis. […] Since the D3 DAR is expressed in areas of the CNS associated with the control of mood and emotion, it has been hypothesized that selective antagonism of the D3 DAR may be effective in treating psychosis without inducing the motor side effects typically seen with D2 DAR antagonists.\nThis part of the project aims to discover novel antagonist.\nNIH Chemical Genomics Center [NCGC]\nNIH Molecular Libraries Probe Centers Network [MLPCN]\nAssay Submitter (PI): David Sibley, NINDS\nFreshly passaged cells are plated in 1536 well white, solid bottom plates at a density of 1500 cells/well in 3microl of complete media. After an overnight incubation at 37 degrees C in 5% CO2, cells are loaded with 23nl of test compound from the compound library (as well as dopamine controls) using a 1536 pintool and incubated at 37 degrees C for 90 minutes. Two microliters of DiscoveRx reagent is then added to all cells, and they are incubated for an additional 30 - 60 minutes at room temperature. Following incubation, luminescence is measured on a ViewLux CCD-based luminometer reader using a 20 sec exposure time.", "values": [
      {"smiles": "CC1=C(C(=O)N(C(C)C)C(C)C)CC(CC(=O)NCCCCc2ccccc2)C(=O)N1CCC1=CCCCC1", "note": "(centres undefined)", "max response, negative = inhibition": "-16.1% (inactive)"},
      {"smiles": "CCOC(=O)C1=CCC(c2ccc(F)cc2)N(S(=O)(=O)c2ccc(C)cc2)C1", "note": "(centres undefined)", "max response, negative = inhibition": "-25.7% (inactive)"},
      {"smiles": "CCc1nc2c(OCCOc3ccccc3)cccn2c1N(C)C(=O)c1ccc(OC)cc1", "max response, negative = inhibition": "-76.4% (active)"},
      {"smiles": "CCOC(=O)c1c(S(=O)(=O)Nc2ccc(CN3CCC(C)CC3)cc2)c(C)n(C)c1C", "max response, negative = inhibition": "-51% (active)"},
      {"smiles": "COC(=O)c1cc(OC)ccc1-c1ccc(OC)cc1", "max response, negative = inhibition": "-8.91% (inactive)"},
      {"smiles": "CCCCn1nnnc1C(c1cc2ccccc2o1)N(C)Cc1ccc(Cl)c(Cl)c1", "note": "(centres undefined)", "max response, negative = inhibition": "16.5% (inactive)"},
      {"smiles": "Cc1ccc(-c2cc(C(=O)NC3CCN(Cc4ccccc4)CC3)c3ccccc3n2)cc1", "max response, negative = inhibition": "-13.4% (inactive)"},
      {"smiles": "COc1ccc(N2c3ccccc3CN(Cc3ccccc3)[C@@H](C)[C@H]2Cc2ccc(-c3ccccc3)cc2)cc1", "max response, negative = inhibition": "9.42% (inactive)"},
      {"smiles": "CCOC(=O)C1(C)CCCN(C(=O)c2ccc(F)c(Cl)c2)C1", "note": "(centres undefined)", "max response, negative = inhibition": "104% (inactive)"},
      {"smiles": "Nc1ncnc2c1ncn2[C@@H]1O[C@H](CNC(=O)[C@H](N)Cc2cccnc2)[C@@H](O)[C@H]1O", "max response, negative = inhibition": "1.65% (inactive)"},
      {"smiles": "O=S1(=O)CC(N2CCN(Cc3ccccc3F)CC2)CN1Cc1cn(Cc2cccc(C(F)(F)F)c2)nn1", "note": "(centres undefined)", "max response, negative = inhibition": "1.97% (inactive)"},
      {"smiles": "COc1cccc(CNC(=O)CCC2CCCN(Cc3ccc(OC(F)F)cc3)C2)c1", "note": "(centres undefined)", "max response, negative = inhibition": "-23.3% (inactive)"},
      {"smiles": "CCNC(=O)N1CCCC(C(=O)c2ccc(-c3ccccc3)cc2)C1", "note": "(centres undefined)", "max response, negative = inhibition": "10.6% (inactive)"},
      {"smiles": "O=S1(=O)CC(N2CCN(CCO)CC2)CN1Cc1cn(Cc2ccc(Cl)cc2)nn1", "note": "(centres undefined)", "max response, negative = inhibition": "-11.2% (inactive)"},
      {"smiles": "O=[N+]([O-])/C=C/c1ccc2c(ccn2Cc2ccccc2)c1", "max response, negative = inhibition": "-54.4% (active)"},
      {"smiles": "CC1(C(=O)NS(=O)(=O)c2ccc3ccccc3c2)CCN1C(=O)C1(c2ccc(Cl)cc2)CCC1", "note": "(centres undefined)", "max response, negative = inhibition": "-21.3% (inactive)"},
      {"smiles": "Cc1ccc(S(=O)(=O)C(C#N)c2nc3ccccc3nc2N2CCCC2)cc1C", "note": "(centres undefined)", "max response, negative = inhibition": "17.6% (inactive)"},
      {"smiles": "CCn1c(O)c(N=NC(=O)c2cccc(S(=O)(=O)N3CCCCC3)c2)c2ccccc21", "max response, negative = inhibition": "6.1% (inactive)"},
      {"smiles": "COc1ccc(Br)cc1/C=N/Nc1ccc(S(=O)(=O)Nc2ccccc2C(=O)O)cc1[N+](=O)[O-]", "max response, negative = inhibition": "-66% (active)"},
      {"smiles": "CCCCC(O)C1=C[N+](=O)CC=C1", "note": "(centres undefined)", "max response, negative = inhibition": "7.65% (inactive)"},
      {"smiles": "CN(C)CCN1CCN(c2cc(-c3cccc(Cl)c3)nc3ccnn23)CC1", "max response, negative = inhibition": "-22% (inactive)"},
      {"smiles": "CCN(CC)c1ccc(/C=N/NC(=O)c2cnccn2)c(O)c1", "max response, negative = inhibition": "-57.7% (active)"},
      {"smiles": "O=[N+]([O-])c1ccc(C(S(=O)(=O)Cc2ccccc2)S(=O)(=O)Cc2ccccc2)cc1", "max response, negative = inhibition": "-9.27% (inactive)"},
      {"smiles": "C[C@H]1CN([C@@H](C)CO)C(=O)CCCn2cc(nn2)CO[C@@H]1CN(C)S(=O)(=O)c1cccc(C#N)c1", "max response, negative = inhibition": "14.4% (inactive)"}
    ]}
  ]
}
